Methyltransferases = Primary Screen for Target Class Profiling of Small Molecule Inhibitors of Methyltransferases. purified enzyme, MTase-Glo SAH luminescence; active compounds read low. calls only at 40 µM. 25,000 tested, 3.9% active. AID 1745853, 2022; call rule not given here
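Each enzyme was reacted with SAM and its substrate, with compounds tested once at 40 uM; SAH formed was read by MTase-Glo luminescence.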
Calls only; n = inactive; + = active, no number; ! = not active in a repeat. The entries come from a sample that favours hits as a whole.

SMILES | Methyltransferases
CCC1Oc2ccc(NC(=O)Cc3ccc(OC)cc3)cc2CN(Cc2ccc3c(c2)OCO3)C1=O (stereo not drawn) | n
CC1CC(=O)C2=C(O1)OC1(C)CCC3C(C)(C)C4OC4C(=O)C3(C)C1C2 (stereo not drawn) | +
COCCCNC(=O)C1CCCN1Cc1cccc(-c2ccc(C)c(Cl)c2)c1 (stereo not drawn) | n
COC(=O)CNC(=O)c1nc(-c2ccc(Cl)nc2)c2ccccn12 | n
COCCCNC(=O)C1(C)Cn2nc(-c3ccccc3)cc2C(=O)N1Cc1ccc(F)cc1 (stereo not drawn) | n
Cn1cc(-c2cnc(Nc3ccc(F)c(Cl)c3)c3c2CCO3)cn1 | n
CN1CCN(C(=O)c2cc(C3CC3)[nH]n2)CC12CCNC(=O)CC2 (stereo not drawn) | n
CCCNC(=O)N1Cc2c(sc3c2CCCC3)-n2cccc2C1c1cccc(OCC)c1 (stereo not drawn) | n
CCN1CCN(C(=O)c2ccc3nc(-c4cccnc4)oc3c2)CC1 | n
Clc1ccc2c(c1)C1C=CCC1C(c1ccccc1Br)N2 (stereo not drawn) | n
COc1cccc(N2C(=O)NC(=NC3CCCCC3)C23CCN(CC2CC2)C3)c1 (stereo not drawn) | n
COc1cc(Br)c(Nc2nc(-c3c(C)nc4ncccn34)cs2)c(Br)c1 | n
Nc1nccc(Oc2ccc(NC(=O)c3c[nH]cc(-c4ccc(F)cc4)c3=O)cc2F)c1Cl | +
Cc1ccccc1N1C(=O)CSc2c(c3ccccc3n2C)C1C(=O)NCc1ccccc1 (stereo not drawn) | n
COc1ccc(F)cc1-c1cccc(C(=O)NCC(=O)N2CCN(C)CC2)c1 | n
Cn1c(=O)n(C)c2cc(S(=O)(=O)Nc3ccc(Cl)cc3)ccc21 | n
CCCn1c(=O)c2ccc(C(=O)NC(C)C)cc2n2c(=O)n(Cc3ccccc3Cl)nc12 | n
CCCCN(C)C(=O)Cn1c(=O)oc2cc(S(=O)(=O)N3CC(C)CC(C)C3)ccc21 (stereo not drawn) | n
Cc1cc(C(C#N)c2ccc(Cl)cc2)c(Cl)cc1NC(=O)c1cc(I)cc(I)c1O (stereo not drawn) | +
CCc1ccc(CNc2ncncc2-c2nc(-c3ccccc3)no2)cc1 | n
COCCNC(=S)N[C@H]1C[C@H]2C(=O)NC[C@@H](CCC(=O)NCc3ccccc3)N2C1 | n
CC(=O)OC1C(c2ccccc2)CCC(c2ccccc2)C1OC(C)=O (stereo not drawn) | n
CCc1cc2c(cc3n2CC(C)(C(=O)NC2CCCCCC2)N(C2CCCCC2)C3=O)s1 (stereo not drawn) | n
O=C(O)c1cccnc1Nc1cccc(C(F)(F)F)c1 | n
O=C(O)CC(CCc1ccccc1)OC1OC(CO)C(O)C(O)C1O (stereo not drawn) | +
SMILES | Methyltransferases
C#CCNC(=O)[C@H]1O[C@H](CCN(C)CC#C)CC[C@@H]1O | n
O=Nc1ccc2oc(=O)ccc2c1 | +
COc1ccc(-c2cnc3[nH]cc(CC(=O)N4CCNC(=O)C4)c3c2)cc1 | n
CC1=CCC[C@@H]2[C@](CCc3ccoc3)(C(=O)O)[C@H](C)CC[C@@]12C | n
Cc1ccc(Cn2c(=O)c3ccccc3n3c(CCC(=O)N4CCN(c5cccc(C)c5C)CC4)nnc23)cc1 | n
CCOc1ccc(CCNC(=O)c2cc3n(n2)CC(C)(C(=O)NCc2ccc(F)cc2)N(C)C3=O)cc1 (stereo not drawn) | n
CSc1ccc(-c2cccc(C(=O)NCC(=O)N3CCCC3)c2)cc1 | n
CC(C)[C@@H]1CN(C(=O)CCCn2cncn2)C[C@H]1NS(=O)(=O)N(C)C | n
COc1cc(C2Oc3c(OC)cc(/C=C/C(=O)OC[C@H]4O[C@@H](OC(C)(C)C(=O)O)[C@H](O)[C@@H](O)[C@@H]4O)cc3C2CO)ccc1O (stereo partly drawn) | +
CC(=O)NC1CCN(Cc2cn(-c3ccc(C)cc3)nc2-c2cccc(C)c2)C1 (stereo not drawn) | n
O=C(Nc1ccc(Oc2cccnc2)cc1)C1CCN(CCCc2ccccc2)CC1 | n
COc1cc(C2Oc3c(OC)cc(CCCO[C@@H]4O[C@H](CO)[C@@H](O)[C@H](O)[C@H]4O)cc3C2CO)ccc1O (stereo partly drawn) | +
CN1CCC(CNc2ccc3ncc(-c4cccc(OC(F)(F)F)c4)n3n2)CC1 | +!
COc1ccc(CCc2nc3c(C)c(-c4c(C)noc4C)c(C)cc3n2CCN2CCOCC2)cc1 | +!
O=C(/C=C/c1ccc(O)cc1)OC[C@]12O[C@H]1[C@@H](O)[C@@H]1C=CO[C@@H](O[C@@H]3O[C@H](CO)[C@@H](O)[C@H](O)[C@H]3O)[C@@H]12 | n
COc1cc2c(cc1O)CC[C@@H]1[C@@H]2CC[C@]2(C)[C@@H](O)CC[C@@H]12 | +
COC1=CC(=O)C[C@@H](C)[C@]12Oc1cc(OC)cc(OC)c1C2=O | n
CC(C)CCNC(=O)C1(C)Cn2c(c(-n3cccc3)c3ccccc32)C(=O)N1Cc1ccccn1 (stereo not drawn) | n
Cn1nc(C2CCCNC2)c2c(C(=O)NC3CC3)cc(C3CC3)nc21 (stereo not drawn) | n
COc1cc(/C=C/C(=O)OC[C@H]2O[C@@](CO)(O[C@H]3O[C@H](CO)[C@@H](O)[C@H](O)[C@H]3O)[C@@H](OC(=O)/C=C/c3ccc(O)c(OC)c3)[C@@H]2O)ccc1O | +
CC1CCC(NC(=O)C2(C)Cn3c(ccc3-c3ccccc3)C(=O)N2Cc2cccc(Cl)c2)CC1 (stereo not drawn) | n
COc1cc(C(CO)C(OC2OC(CO)C(O)C(O)C2O)c2ccc(O)c(OC)c2)ccc1O (stereo not drawn) | n
CCCNC(=O)NS(=O)(=O)c1ccc(Cl)cc1 | n
CC(C)Oc1ccc(CNC(=O)c2cc3n(n2)CC(C)(C(=O)NCc2ccccc2)N(C)C3=O)cc1 (stereo not drawn) | n
COc1cc2ncnc(-n3nc(-c4ccccn4)nc3N)c2cc1OC | n
SMILES | Methyltransferases
CC(C)Cn1c(=O)c2ccccc2n2c(=O)n(CC(=O)c3ccc(Br)cc3)nc12 | n
CNC(=O)CC1CCOC2(CCN(S(=O)(=O)c3cc(OC)ccc3OC)CC2)C1 (stereo not drawn) | n
CN1CCc2c(c3ccccc3n2Cc2ccc(C(=O)NO)cc2)C1 | +!
COc1ccccc1-c1cccc(CN2CCC(NC(C)=O)CC2)c1 | n
O=C(Nc1ccc(Cl)cc1Cl)c1cnn2ncccc12 | n
COC(=O)c1cc2n(n1)CC(C)(C(=O)NC1CCCCCC1)N(c1ccc(C(C)C)cc1)C2=O (stereo not drawn) | n
Cc1c(OCC(F)(F)F)ccnc1CS(=O)c1nc2ccccc2[nH]1 (stereo not drawn) | +
CC(C)=C1C[C@@]2(C)C(=CC1=O)CC[C@@H](O)[C@@H]2C | n
CCN(CC)CCCNC(=O)c1cc2n(n1)CC(C)(C(=O)NCc1ccc(F)cc1)N(C)C2=O (stereo not drawn) | n
O=C(C1CCC1)N1CCC(Cc2nncn2Cc2ccccc2)CC1 | n
C=CS(=O)(=O)NC1CCN(C(=O)CNc2cc(I)c(Cl)cc2OC)CC1 | n
CCCn1c(=O)c2ccccc2n2c(=O)n(CC(=O)NCc3ccc(C)cc3)nc12 | n
